# “And” between values parts separate entries of the source, which are not always exact repeats. Equal entries are not always repeated. Structures can show the parent of a compound that is named as a salt. ± gives the standard deviation of the averaged measurements. The full ranking holds about 1,800 compounds; the median of “GFP- (p16Ink4a-) cell count relative to negative-control wells” is about 0.99, and the lowest 2% start at about 0.5. The sample holds the lowest values, similar compounds and a random draw of the others, so the mix is not that of the screen.
# Tested on: mouse p16Ink4a+/- lung fibroblasts (INKBRITE, bleomycin-injured)
# Assay: GFP- (p16Ink4a-) cell count relative to negative-control wells (fold of vehicle); higher = more p16Ink4a- cells surviving
# Conditions: 1 µM; 3 days
row,SMILES,GFP-
1,CC(C)C[C@@H](C=O)NC(=O)[C@H](CC(C)C)NC(=O)[C@H](CC(C)C)NC(=O)OCc1ccccc1,0.302
2,COc1cccc2c1C(=O)c1c(O)c3c(c(O)c1C2=O)C[C@@](O)(C(=O)CO)C[C@@H]3O[C@H]1C[C@H](N)[C@H](O)[C@H](C)O1 [Doxorubicin],0.72
3,C=CCn1c(=O)c2cnc(Nc3ccc(N4CCN(C)CC4)cc3)nc2n1-c1cccc(C(C)(C)O)n1,0.409
4,CC(C)c1ccc(NC(=O)Cn2cnc3c2c(=O)n(C)c(=O)n3C)cc1,0.98
5,NS(=O)(=O)c1cc2c(cc1Cl)NCNS2(=O)=O [Hydrochlorothiazide],1.06
6,Cc1ccc([N+](=O)[O-])cc1S(=O)(=O)N(C)/N=C/c1cnc2ccc(Br)cn12,0.385
7,CC1=NC(N)=C(C(=O)OC2CN(C(c3ccccc3)c3ccccc3)C2)C(c2cccc([N+](=O)[O-])c2)/C1=C(/O)OC(C)C (stereo not drawn) [Azelnidipine],1.11
8,O=C1C[C@@H](c2ccc(O)cc2)Oc2cc(O)cc(O)c21 [Naringenin],0.938
9,CC(C)C[C@H](NC(=O)[C@H](Cc1ccccc1)NC(=O)c1cnccn1)B(O)O [Bortezomib],0.294
10,CO[C@H]1C(=O)[C@]2(C)[C@@H](OC)C[C@H]3OC[C@@]3(OC(C)=O)[C@H]2[C@H](OC(=O)c2ccccc2)[C@]2(O)C[C@H](OC(=O)[C@H](O)[C@@H](NC(=O)OC(C)(C)C)c3ccccc3)C(C)=C1C2(C)C [Cabazitaxel],0.558
11,CC1(C)Cc2c(-c3ccccc3)c(-c3ccc(Cl)cc3)c(CC(=O)O)n2C1 [Licofelone],0.892
12,CO/C(O)=C1\C(C)=NC(C)=C(C(=O)OCCN2CCN(C(c3ccccc3)c3ccccc3)CC2)C1c1cccc([N+](=O)[O-])c1 (stereo not drawn) [Manidipine],0.985 and 0.964
13,C[C@H]1C[C@@H]2[C@H]([C@@H](O)C[C@@]3(C)[C@H]2CC[C@]3(O)C(=O)CO)[C@@]2(C)C=CC(=O)C=C12 [Methylprednisolone],0.847
14,Cc1ccc(CNc2ncnc3ccc(-c4ccc(CO)o4)cc23)o1,0.793
15,Cc1c[nH]c(-c2cnc(NCCNc3ccc(C#N)cn3)nc2-c2ccc(Cl)cc2Cl)n1,1.14
16,CCOC(=O)[C@H](CCc1ccccc1)N[C@@H](C)C(=O)N1Cc2cc(OC)c(OC)cc2C[C@H]1C(=O)O [Moexipril],0.982
17,CC(C)CN(C[C@@H](O)[C@H](Cc1ccccc1)NC(=O)O[C@H]1CCOC1)S(=O)(=O)c1ccc(N)cc1 [Amprenavir],1.01
18,CC(C)c1nc(CN(C)C(=O)N[C@@H](CCN2CCOCC2)C(=O)N[C@H](CC[C@H](Cc2ccccc2)NC(=O)OCc2cncs2)Cc2ccccc2)cs1 [Cobicistat],1.04
19,CC1CCN(CC[C@H]2CCCN2S(=O)(=O)c2cccc(O)c2)CC1,0.862
20,CCN(CC)CC#CCOC(=O)C(O)(c1ccccc1)C1CCCCC1 (stereo not drawn) [Oxybutynin],0.971
21,Cc1[nH]c(/C=C2\C(=O)Nc3ccccc32)c(C)c1CCC(=O)O [Orantinib],1.09
22,Cc1cnc(Nc2ccc(N3CCN(C)CC3)cc2)nc1Nc1cccc(S(=O)(=O)NC(C)(C)C)c1,0.779 ± 0.037
23,NS(=O)(=O)c1ccc(NC(=O)Nc2ccc(F)cc2)cc1,1.06
24,CS(=O)(=O)N1CCN(Cc2cc3nc(-c4cccc5[nH]ncc45)nc(N4CCOCC4)c3s2)CC1,0.676

row,SMILES,GFP-
1,CCOC(=O)c1ccc(C#Cc2ccc3c(c2)C(C)(C)CCS3)nc1 [Tazarotene],1.05
2,"Nc1ncn([C@@H]2O[C@H](CO)[C@@H](O)[C@H]2O)c(=O)n1 [5-azacytidine, Azacitidine]",0.758 ± 0.04
3,Nc1cc(C(Cl)=C(Cl)Cl)c(S(N)(=O)=O)cc1S(N)(=O)=O [Clorsulon],1.08
4,COC(=O)[C@]12CCC(C)(C)C[C@@H]1[C@@H]1C(=O)C=C3[C@]4(C)C=C(C#N)C(=O)C(C)(C)[C@@H]4CC[C@@]3(C)[C@]1(C)CC2 [Bardoxolone Methyl],0.406
5,Cn1cc(-c2ccc3nnc(Sc4ccc5ncccc5c4)n3n2)cn1,0.95
6,NC(=O)N1CCC(CC(=O)N2CCC([C@H]3c4ncc(Br)cc4CCc4cc(Cl)cc(Br)c43)CC2)CC1 [Lonafarnib],0.808
7,Oc1cc2c(cc1O)[C@@H]1c3ccc(O)c(O)c3OC[C@]1(O)C2 [Hematoxylin],0.962
8,COC(=O)[C@H]1[C@H]2C[C@@H]3c4[nH]c5cc(OC)ccc5c4CCN3C[C@H]2C[C@@H](OC(=O)c2cc(OC)c(OC)c(OC)c2)[C@@H]1OC [Reserpine],0.806
9,CCC(=O)N1CCN(c2ccc(-n3c(=O)ccc4cnc5ccc(-c6cnc7ccccc7c6)cc5c43)cc2C(F)(F)F)CC1 [Torin 1],0.571
10,O=c1cc(-c2ccccc2)oc2cc(O)cc(O)c12 [Chrysin],0.996
11,CC1(C)CCC(c2ccc(Cl)cc2)=C(CN2CCN(c3ccc(C(=O)NS(=O)(=O)c4ccc(N[C@H](CCN5CCOCC5)CSc5ccccc5)c(S(=O)(=O)C(F)(F)F)c4)cc3)CC2)C1 [Navitoclax],0.944
12,CC1(C)CCC2=C(O1)c1ccccc1C(=O)C2=O [beta-Lapachone],1.08
13,CCc1cnn2c(NCc3ccc[n+]([O-])c3)cc(N3CCCC[C@H]3CCO)nc12 [Dinaciclib],0.383
14,Cc1nc(NC(=O)N2CCC[C@H]2C(N)=O)sc1-c1csc(C(C)(C)C)n1,1.03
15,COc1cc2nccc(Oc3ccc(NC(=O)Nc4cc(C)on4)c(Cl)c3)c2cc1OC [Tivozanib],1.01
16,O=C1CCC[C@@H]2[C@H]3CCC[N+]4([O-])CCC[C@@H](CN12)[C@@H]34 (stereo partly drawn) [Oxymatrine],1.08
17,Cc1cccc(C)c1OCC(=O)N[C@@H](Cc1ccccc1)[C@@H](O)C[C@H](Cc1ccccc1)NC(=O)[C@H](C(C)C)N1CCCNC1=O [Lopinavir],0.947
18,c1cnc2cc3c(cc2n1)C1CNCC3C1 [Varenicline Tartrate],0.907
19,CCOC(=O)[C@H](CCc1ccccc1)N[C@@H](C)C(=O)N1CCC[C@H]1C(=O)O [Enalapril],1
20,CC(C)N(CCCNC(=O)Nc1ccc(C(C)(C)C)cc1)C[C@H]1O[C@@H](n2cc(Br)c3c(N)ncnc32)[C@H](O)[C@@H]1O,1.01 ± 0.042
21,C=CCc1ccc(O)c(-c2ccc(O)c(CC=C)c2)c1 [Honokiol],0.883
22,"C=C1/C(=C\C=C2/CCC[C@]3(C)[C@@H]([C@H](C)CCCC(C)(C)O)CC[C@@H]23)C[C@@H](O)C[C@@H]1O [Calcitriol, DN-101]",1.39
23,C#Cc1cccc(Nc2ncnc3cc4c(cc23)OCCOCCOCCO4)c1 [Icotinib],0.916
24,Cc1[nH]c(/C=C2\C(=O)Nc3ccc(S(=O)(=O)Cc4c(Cl)cccc4Cl)cc32)c(C)c1C(=O)N1CCC[C@@H]1CN1CCCC1,0.404

# From the supplement of paper PMC11060735
